Results on six compounds are retold here after PubChem BioAssay (NCI).

This is part of a sample that, as a whole, favours compounds with a hit. Of some 83,000 tested, about 20% had one in any assay.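 Single-concentration screen, 48 h exposure, 96-well plates. Endpoint: percent growth. Below 10 = active.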 A number with no mark means an inactive call. The source made the active and inactive calls.

Among the test systems are SK-MEL-2 melanoma; EKVX NSCLC; SN12C renal; UO-31 renal; TK-10 renal; ACHN renal; CAKI-1 renal; A498 renal; MOLT-4 leukemia; SR leukemia; RPMI-8226 leukemia; OVCAR-8 ovarian; OVCAR-5 ovarian; OVCAR-4 ovarian; SK-OV-3 ovarian; IGROV1 ovarian; HS 578T breast; NCI/ADR-RES ovarian; OVCAR-3 ovarian.
Common to all, as to assay: NCI-60 one-dose screen, 48 h (100 = growth as untreated, 0 = no growth, -100 = all killed)
Common to all, as to settings: 10 µM unless noted

`N=c1sc(Cc2ccc(Cl)cc2)cn1CC(=O)c1ccc(F)cc1`: the growth was 97.1% in the assay on SK-MEL-2 melanoma; 70.5% with EKVX NSCLC; 87.5% in the assay with SN12C renal; 57.6% in the assay on UO-31 renal; 66.9% in the assay with TK-10 renal; 47.2% in the assay with ACHN renal. Also, the growth in the assay with CAKI-1 renal is 44.6%; with A498 renal it was 91.1%; with MOLT-4 leukemia it was 71.3%; with SR leukemia it was 87.4%; in the assay with RPMI-8226 leukemia, 74.1%; in the assay with OVCAR-8 ovarian, 80%. For the same compound, the growth in the assay with OVCAR-5 ovarian was 71%; with OVCAR-4 ovarian it was 69%; with SK-OV-3 ovarian it was 107%; in the assay on IGROV1 ovarian it was 78.2%; in the assay on HS 578T breast, 96.9%; in the assay with NCI/ADR-RES ovarian, 73.9%.
For the compound `O=C1C=C[C@]2(C[C@@H](c3cccc(C(F)(F)F)c3)O[C@@H](c3cccc(C(F)(F)F)c3)O2)O1`, the growth in the assay on SK-MEL-2 melanoma was -26.7% (active); in the assay on EKVX NSCLC, 80.9%; in the assay on SN12C renal, 0.629% (active); in the assay on UO-31 renal it was -77.3% (active); in the assay with TK-10 renal, -85.5% (active); in the assay with ACHN renal, -49.4% (active). The growth is 32.8% in the assay with CAKI-1 renal; 31% in the assay with A498 renal; 3.17% (active) in the assay on MOLT-4 leukemia; 9.17% (active) in the assay on SR leukemia; -2.8% (active) in the assay on RPMI-8226 leukemia; 38.5% with OVCAR-8 ovarian. In addition, the growth in the assay with OVCAR-5 ovarian is 86.2%; with OVCAR-4 ovarian, 48.9%; with SK-OV-3 ovarian, 84.9%; in the assay with IGROV1 ovarian it was 22.3%; in the assay with OVCAR-3 ovarian, -33.1% (active); with HS 578T breast, -4.02% (active). The growth in the assay with NCI/ADR-RES ovarian is 51.3%.
For `CCOC(=O)c1c2c(n3ccc(NC(=O)OC(C)(C)C)cc13)C(=O)c1ncccc1C2=O`, the growth in the assay with SK-MEL-2 melanoma is 9.26% (active); in the assay with EKVX NSCLC, -39.8% (active); with SN12C renal, -31% (active); in the assay on UO-31 renal, -76.4% (active); in the assay on TK-10 renal, 6.15% (active); in the assay on ACHN renal, -41% (active). In addition, the growth with CAKI-1 renal is -3.67% (active); in the assay on A498 renal, -0.0751% (active); with MOLT-4 leukemia, 7.38% (active); in the assay with SR leukemia it was 7.58% (active); with RPMI-8226 leukemia it was -6.66% (active); in the assay on OVCAR-8 ovarian, -11.4% (active). Also, the growth in the assay on OVCAR-5 ovarian is -5.26% (active); in the assay with OVCAR-4 ovarian, 11.9%; in the assay with SK-OV-3 ovarian, -32.9% (active); in the assay with IGROV1 ovarian, -4.89% (active); in the assay on OVCAR-3 ovarian it was -33.6% (active); in the assay on HS 578T breast, -25.3% (active). For the same compound, the growth with NCI/ADR-RES ovarian is -35.9% (active).
As for `CC/C=C/C/C=C/C/C=C/C/C=C/C/C=C/C/C=C/CCC(=O)Nc1ccn([C@@H]2O[C@H](CO)[C@@H](O)C2(F)F)c(=O)n1`, the growth is 83.1% with SK-MEL-2 melanoma; 70% in the assay with EKVX NSCLC; -2.1% (active) in the assay on SN12C renal; 3.26% (active) with UO-31 renal; 67.9% in the assay on TK-10 renal; 6.15% (active) in the assay with ACHN renal. The growth was 12.4% in the assay with CAKI-1 renal; 16.6% in the assay on A498 renal; 1.85% (active) with MOLT-4 leukemia; 18.5% in the assay on SR leukemia; 28.1% in the assay with RPMI-8226 leukemia; 10% with OVCAR-8 ovarian. In addition, the growth in the assay with OVCAR-5 ovarian was 50.1%; in the assay on OVCAR-4 ovarian it was 73.8%; in the assay with SK-OV-3 ovarian, 22%; in the assay with IGROV1 ovarian it was 57.5%; with OVCAR-3 ovarian, 53.4%; with HS 578T breast it was 76.1%. Further, in the assay with NCI/ADR-RES ovarian, the growth was 14.1%.
Consider `N#Cc1c(-c2cccc(Cl)c2)cc(-c2cccc(Cl)c2)[nH]c1=O`, for which the growth in the assay with SK-MEL-2 melanoma was 67%; with EKVX NSCLC, 89%; with SN12C renal, 82.8%; with UO-31 renal, 74%; in the assay on TK-10 renal it was 96.7%; with ACHN renal, 93.4%. Also, the growth in the assay with CAKI-1 renal was 63.6%; in the assay on A498 renal, 47%; in the assay on MOLT-4 leukemia it was 54.1%; in the assay with SR leukemia, 29.6%; in the assay with RPMI-8226 leukemia, 57.2%; with OVCAR-8 ovarian it was 87.3%. Moreover, the growth is 101% in the assay with OVCAR-5 ovarian; 68.4% in the assay on OVCAR-4 ovarian; 82.6% with SK-OV-3 ovarian; 70.8% with IGROV1 ovarian; 64.1% in the assay on OVCAR-3 ovarian; 56.8% in the assay on HS 578T breast. In addition, the growth in the assay with NCI/ADR-RES ovarian is 64.6%.
As for `O=C(COc1ccc(/C=C2\Oc3ccccc3C2=O)cc1)Nc1nc2ccccc2s1`, the growth in the assay with SK-MEL-2 melanoma is 106%; in the assay with EKVX NSCLC, 42.8%; with SN12C renal, 64.4%; in the assay with UO-31 renal, -77.2% (active); in the assay with TK-10 renal it was 134%; with ACHN renal, 72.7%. Besides, the growth in the assay on CAKI-1 renal is -83% (active); in the assay on A498 renal, 115%; in the assay with MOLT-4 leukemia, -48.8% (active); with SR leukemia, -71.9% (active); with RPMI-8226 leukemia, -56.8% (active); in the assay on OVCAR-8 ovarian, 18.8%. For the same compound, the growth in the assay on OVCAR-5 ovarian is 67.8%; with OVCAR-4 ovarian, 89.9%; in the assay on SK-OV-3 ovarian it was 116%; in the assay on OVCAR-3 ovarian, 66.5%; with HS 578T breast, 88.5%; in the assay with NCI/ADR-RES ovarian, 75.5%.
